Reference: PubChem BioAssay (NCATS)
Records with an inconclusive call do not appear. Active and inactive are the calls of the source. Calls follow the shape of the dose curve; as a rule, active = well fitted curve in the direction sought with a large enough effect; inconclusive = small, poorly fitted or top-dose-only effect, or another doubt; inactive = no such curve, though single readings can be large; an effect the other way counts as inactive or inconclusive.

Legend:
[1] = target: Luciferin 4-monooxygenase (Photinus pyralis) (UniProt P08659); test: Biochemical firefly luciferase enzyme assay for NPC (AID 624030);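 also: purified P. pyralis luciferase at 10 nM with luciferin and ATP substrate; nearly all actives have a fitted effect of over 70% in size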
Sequence of Luciferin 4-monooxygenase (Photinus pyralis) (P08659 whole entry, looked up): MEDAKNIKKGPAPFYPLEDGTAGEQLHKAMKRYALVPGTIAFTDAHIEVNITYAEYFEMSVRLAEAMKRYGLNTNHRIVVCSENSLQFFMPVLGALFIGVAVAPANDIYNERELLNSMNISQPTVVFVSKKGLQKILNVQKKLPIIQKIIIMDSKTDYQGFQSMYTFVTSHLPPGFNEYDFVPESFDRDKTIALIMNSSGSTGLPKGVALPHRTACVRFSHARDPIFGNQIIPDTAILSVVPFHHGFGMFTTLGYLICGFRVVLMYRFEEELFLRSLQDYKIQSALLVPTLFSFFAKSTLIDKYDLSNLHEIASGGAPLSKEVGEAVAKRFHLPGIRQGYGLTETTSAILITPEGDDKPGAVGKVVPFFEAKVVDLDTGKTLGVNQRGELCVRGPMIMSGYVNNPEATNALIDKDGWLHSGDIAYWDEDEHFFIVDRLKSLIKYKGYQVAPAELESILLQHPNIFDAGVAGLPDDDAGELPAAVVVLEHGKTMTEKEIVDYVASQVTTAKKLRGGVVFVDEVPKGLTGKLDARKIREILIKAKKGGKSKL
Method in brief: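 Direct inhibition of firefly luciferase enzyme (10 nM final, 50 mM Tris Acetate) assessed by luminescence within 5 minutes. Percent activity scaled between DMSO and PTC124 positive control, with concentration-effect curves classified by fit quality and response.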

[2] = S16 Schwann cell viability assay (CellTiter-Glo assay) (AID 624031); also: potency is read from the fitted curve at half-maximal effect; nearly all actives have a fitted effect of over 70% in size
Method in brief: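 Rat S16 Schwann cells without reporter constructs received compound or DMSO for 24 h at 37 °C under 5% CO2. Cellular ATP was then quantified by CellTiter-Glo luminescence, with vehicle wells defined as 0% activity and cell-free wells as reference.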

7G8 = test: qHTS profiling for inhibitors of Plasmodium falciparum proliferation (AID 504749); also: potency is read from the fitted curve at half-maximal effect; nearly all actives have a fitted effect of over 60% in size; settings: P. falciparum in erythrocytes, SYBR Green DNA, 72 h; series mostly up to 12.8 µM
Method in brief: (§1)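 Infected RBCs, 0.3% parasitemia/2.5% Hct final; cpd 72 h, 37 C, 5% CO2; lysis buffer with saponin/triton/SYBR Green I, o/n RT dark; FI 485/535; norm. to artemisinin (0.29 uM) and DMSO.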

AA1029 = test: as above; settings: P. falciparum in erythrocytes, SYBR Green DNA, 72 h; series mostly up to 12.8 µM
Method in brief: as §1

CP211 = test: as above; settings: P. falciparum in erythrocytes, SYBR Green DNA, 72 h; series mostly up to 12.8 µM
Method in brief: as §1

CP217 = test: as above; settings: P. falciparum in erythrocytes, SYBR Green DNA, 72 h; series mostly up to 12.8 µM
Method in brief: as §1

CP252 = test: as above; settings: P. falciparum in erythrocytes, SYBR Green DNA, 72 h; series mostly up to 12.8 µM
Method in brief: as §1

CP260 = test: as above; settings: P. falciparum in erythrocytes, SYBR Green DNA, 72 h; series mostly up to 12.8 µM
Method in brief: as §1

CP268 = test: as above; settings: P. falciparum in erythrocytes, SYBR Green DNA, 72 h; series mostly up to 12.8 µM
Method in brief: as §1

CP297 = test: as above; settings: P. falciparum in erythrocytes, SYBR Green DNA, 72 h; series mostly up to 12.8 µM
Method in brief: as §1

CP315 = test: as above; settings: P. falciparum in erythrocytes, SYBR Green DNA, 72 h; series mostly up to 12.8 µM
Method in brief: as §1

DIV14 = test: as above; settings: P. falciparum in erythrocytes, SYBR Green DNA, 72 h; series mostly up to 12.8 µM
Method in brief: as §1

DIV17 = test: as above; settings: P. falciparum in erythrocytes, SYBR Green DNA, 72 h; series mostly up to 12.8 µM
Method in brief: as §1

FAB9 = test: as above; settings: P. falciparum in erythrocytes, SYBR Green DNA, 72 h; series mostly up to 12.8 µM
Method in brief: as §1

ICS = test: as above; settings: P. falciparum in erythrocytes, SYBR Green DNA, 72 h; series mostly up to 12.8 µM
Method in brief: as §1

JCK = test: as above; settings: P. falciparum in erythrocytes, SYBR Green DNA, 72 h; series mostly up to 12.8 µM
Method in brief: as §1

N140 = test: as above; settings: P. falciparum in erythrocytes, SYBR Green DNA, 72 h; series mostly up to 12.8 µM
Method in brief: as §1

PC15 = test: as above; settings: P. falciparum in erythrocytes, SYBR Green DNA, 72 h; series mostly up to 12.8 µM
Method in brief: as §1

TAB165 = test: as above; settings: P. falciparum in erythrocytes, SYBR Green DNA, 72 h; series mostly up to 12.8 µM
Method in brief: as §1

W2 = test: as above; settings: P. falciparum in erythrocytes, SYBR Green DNA, 72 h; series mostly up to 12.8 µM
Method in brief: as §1

Measured: Potency

Cc1cc(/C=C\c2ccc3cc(N(C)C)ccc3[n+]2C)c(C)n1-c1ccccc1
inactive: [1]
active: [2] 15.5 µM | 7G8 398 nM | AA1029 1.58 µM | CP211 1.81 µM | CP217 3.16 µM | CP252 3.55 µM | CP260 355 nM | CP268 4.05 µM | CP297 2.28 µM | CP315 2.03 µM | DIV14 2.87 µM | DIV17 3.61 µM | FAB9 2 µM | ICS 562 nM | JCK 3.16 µM | N140 3.98 µM | PC15 3.55 µM | TAB165 794 nM | W2 128 nM
